Results as given in the supplement of paper PMC10127200.
Structures can show the parent of a compound that is named as a salt.

Assays:
Assay in all cases: Euclidean distance of Cell Painting phenotypic profile (signed KS, 77 features) to DMSO centroid (dimensionless distance); higher = stronger phenotypic change vs DMSO (phenoactivity)
Conditions in all cases: 48 h; 5 or 10 uM (library dependent)
786-O = tested on: 786-O
How it was run: (§1)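 Phenoactivity is computed as Euclidean distance to the median vehicle profile. The profiles, drawn from 77 Harmony features scored as signed Kolmogorov-Smirnov statistics versus same-plate vehicle wells, were corrected for plate position, correlation-weighted and replicate-averaged at the top dose. Stained cells were imaged confocally at 20X (9 fields/well) after 48 h with library compounds at 10 or 5 uM, 0.1% DMSO final, in five cancer lines and a healthy fibroblast line.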

A549 = tested on: A549
How it was run: as §1

DU145 = tested on: DU145
How it was run: as §1

FB = tested on: FB
How it was run: as §1

HEPG2 = tested on: HEPG2
How it was run: as §1

OVCAR4 = tested on: OVCAR4
How it was run: as §1

Row | SMILES | Euclidean distance (786-O) | Euclidean distance (A549) | Euclidean distance (DU145) | Euclidean distance (FB) | Euclidean distance (HEPG2) | Euclidean distance (OVCAR4)
1 | CC(C)NCC(O)c1ccccc1Cl (stereo not drawn) [Clorprenaline HCl] | 1.06 | 1.11 | 0.599 | 1.22 | 0.405 | 1.29
2 | N.N.[Cl][Pt][Cl] [Cisplatin] | 1.62 | 1.39 | 0.914 | 0.888 | 1.55 | 0.788
3 | CC(C)(C)[C@]1(O)CC2OC(=O)CC23C(=O)OC2OC(=O)[C@H](O)C231 (stereo partly drawn) [Bilobalide] | 1 | 1.09 | 0.515 | 0.78 | 0.996 | 1.47
4 | CC(NC(C)(C)C)C(=O)c1cccc(Cl)c1 (stereo not drawn) [Amfebutamone (Bupropion) HCl] | 1.39 | 0.604 | 0.844 | 0.936 | 0.484 | 1.02
5 | O=C(Oc1ccc([N+](=O)[O-])cc1)N1CCC(C(O)(c2ccc3c(c2)OCO3)c2ccc3c(c2)OCO3)CC1 | 1.24 | 1.34 | 1.4 | 1.86 | 1.15 | 1.12
6 | CCOc1ccccc1-n1c(C(C)N2CCN(C(=O)COc3ccc(Cl)cc3)CC2)nc2ccccc2c1=O (stereo not drawn) [Erastin] | 3.85 | 1.31 | 1.34 | 3.12 | 1.68 | 2.13
7 | O=c1[nH]c2ccccc2n1CCCN1CCC(n2c(=O)[nH]c3cc(Cl)ccc32)CC1 [Domperidone] | 1.75 | 1.18 | 2.1 | 1.14 | 0.776 | 1.67
8 | CCNC(=O)C[C@@H]1N=C(c2ccc(Cl)cc2)c2cc(OC)ccc2-n2c(C)nnc21 | 1.96 | 1.78 | 1.76 | 3.4 | 1.26 | 1.66
9 | O=C1C=C2C=C[C@@H]3C[C@@]2(O1)[C@H]1CCCCN31 [Securinine] | 0.99 | 1.25 | 1.42 | 1.78 | 1.08 | 1.74
10 | [O-][n+]1ccccc1[S-].[O-][n+]1ccccc1[S-].[Zn+2] [Zinc Pyrithione] | 6.27 | 4.94 | 7.6 | 6.01 | 5.34 | 6.33
11 | CC(C)(O)C(Cl)(Cl)Cl [Chlorobutanol] | 1.34 | 1.04 | 1.02 | 0.61 | 0.725 | 2
12 | Cc1ccc(/N=C/N(C)/C=N/c2ccc(C)cc2C)c(C)c1 [Amitraz] | 0.966 | 0.885 | 0.902 | 0.718 | 0.47 | 0.684
13 | CC(Cc1ccc(O)cc1)NCC(O)c1cc(O)cc(O)c1 (stereo not drawn) [Fenoterol hydrobromide] | 0.772 | 0.319 | 0.524 | 0.734 | 0.461 | 0.781
14 | CN[C@@H]1[C@@H](O)[C@@H](O[C@@H]2[C@@H](O)[C@H](O[C@H]3O[C@H]([C@@H](C)O)[C@@H](O)[C@H](O)[C@H]3N)[C@@H](N)C[C@H]2N)OC[C@]1(C)O [Geneticin (G418 Sulfate)] | 1.73 | 0.917 | 1.4 | 1.24 | 1.23 | 1.53
15 | O=C(NCC1CCOCC1)c1cnc(Nc2ccc(Cl)cc2Cl)nc1C(F)(F)F | 0.865 | 1.09 | 1.36 | 3.43 | 1.64 | 3.11
16 | CC[C@H]1CN2CC[C@H]1C[C@@H]2[C@@H](O)c1ccnc2ccc(OC)cc12 [Hydroquinidine] | 0.75 | 0.791 | 0.64 | 1.18 | 0.881 | 1.23
17 | Cc1cc(C(C#N)c2ccc(Cl)cc2)c(Cl)cc1NC(=O)c1cc(I)cc(I)c1O (stereo not drawn) [Closantel] | 1.21 | 0.707 | 0.758 | 0.654 | 0.749 | 0.648
18 | CCC1(c2ccc(N)cc2)CCC(=O)NC1=O (stereo not drawn) [Aminoglutethimide] | 1.19 | 0.545 | 0.574 | 1.37 | 0.54 | 1.67
19 | CC(C)(C)NCC(O)c1ccccc1Cl (stereo not drawn) [Tulobuterol hydrochloride] | 0.975 | 0.768 | 0.82 | 0.711 | 0.75 | 1.75
20 | CC(=O)OCC1=C(C(=O)O)N2C(=O)[C@@H](N)[C@H]2SC1 [7-Aminocephalosporanic acid] | 1.45 | 0.819 | 1.16 | 1 | 0.55 | 0.832
21 | NC(=O)CN1CC(O)CC1=O (stereo not drawn) [Oxiracetam] | 1.07 | 0.677 | 0.989 | 1.39 | 0.778 | 0.764
22 | Cc1ccc(-n2nccn2)c(C(=O)N2CCN(c3nc4cc(Cl)ccc4o3)CC[C@H]2C)c1 [Suvorexant (MK-4305)] | 0.574 | 1.02 | 0.945 | 0.9 | 2.25 | 0.979
23 | CC(=O)Nc1ccc(OC[C@](C)(O)C(=O)Nc2ccc([N+](=O)[O-])c(C(F)(F)F)c2)cc1 [Andarine] | 1.46 | 1.78 | 0.858 | 0.758 | 0.703 | 1
24 | CN1C(=O)COc2c(C(=O)NC3CN4CCC3CC4)cc(Cl)cc21 (stereo not drawn) [Azasetron HCl] | 0.735 | 0.632 | 0.582 | 0.666 | 0.533 | 0.74

Row | SMILES | Euclidean distance (786-O) | Euclidean distance (A549) | Euclidean distance (DU145) | Euclidean distance (FB) | Euclidean distance (HEPG2) | Euclidean distance (OVCAR4)
25 | CCc1c(C(=O)C(N)=O)c2c(OCC(=O)O)cccc2n1Cc1ccccc1 | 0.933 | 1.14 | 1.33 | 0.633 | 0.812 | 0.982
26 | CC(C)C(Br)C(=O)NC(N)=O (stereo not drawn) [Bromisoval] | 1.54 | 0.435 | 2.15 | 0.988 | 0.659 | 0.646
27 | NC(=O)CN1CC(c2ccccc2)CC1=O (stereo not drawn) [Phenylpiracetam] | 1.05 | 1.45 | 0.789 | 0.956 | 0.413 | 1.3
28 | CCC(=O)O[C@H]1CC[C@H]2[C@@H]3CC[C@H]4CC(=O)[C@H](C)C[C@]4(C)[C@H]3CC[C@]12C [Drostanolone Propionate] | 0.791 | 1.02 | 0.706 | 0.585 | 1.34 | 0.745
29 | CC(O)(CS(=O)(=O)c1ccc(F)cc1)C(=O)Nc1ccc(C#N)c(C(F)(F)F)c1 (stereo not drawn) [Bicalutamide] | 1.1 | 1.04 | 0.992 | 1.28 | 0.832 | 1.65
30 | CN1CCC(C(=O)c2cccc(NC(=O)c3c(F)cc(F)cc3F)n2)CC1 [Lasmiditan succinate] | 1.46 | 0.669 | 1.83 | 0.918 | 0.782 | 1.39
31 | OC(c1ccccc1)(c1ccccc1)C1CCNCC1 [Azacyclonol] | 2.95 | 2.91 | 3.75 | 3.06 | 2.31 | 3.18
32 | Oc1cccc2cccnc12 [8-Hydroxyquinoline] | 4.55 | 1.4 | 2.11 | 6.09 | 1.99 | 1.56
33 | COc1ccc(C(=O)O)cc1OC [Veratric acid] | 0.978 | 0.85 | 1.2 | 0.896 | 1.05 | 0.931
34 | Oc1ccc(Cl)cc1Cc1cc(Cl)ccc1O [Dichlorophene] | 0.835 | 1.05 | 1.3 | 1.16 | 0.516 | 1.18
35 | Cc1cc(O)ccc1Cl [Chlorocresol] | 0.894 | 0.612 | 0.527 | 0.762 | 0.668 | 1.1
36 | O=P1(N(CCCl)CCCl)NCCCO1 (stereo not drawn) [Cyclophosphamide Monohydrate] | 1.18 | 0.863 | 1.62 | 0.969 | 2.05 | 1.07
37 | O=[N+]([O-])/C=C/c1ccc2c(c1)OCO2 | 4.42 | 2.25 | 0.868 | 2.39 | 0.782 | 2.34
38 | CNCC(O)c1ccc(O)cc1 (stereo not drawn) [Synephrine HCl] | 0.581 | 0.451 | 0.914 | 0.485 | 0.371 | 1.27
39 | CCCN1CCO[C@@H]2c3cc(O)ccc3OC[C@H]21 | 0.455 | 0.629 | 0.762 | 0.945 | 0.824 | 0.818
40 | Cn1c(COP(=O)(NCCBr)NCCBr)cnc1[N+](=O)[O-] [Evofosfamide (TH-302)] | 1.45 | 2.69 | 0.904 | 1.3 | 1.86 | 2.84
41 | O=C1CC[C@@]2(O)[C@H]3Cc4ccc(O)c5c4[C@@]2(CCN3CC2CC2)[C@H]1O5 [Naltrexone HCl] | 1.26 | 0.818 | 0.868 | 0.982 | 1.84 | 1.99
42 | O=C(O[C@H]1C[N+]2(CCCOc3ccccc3)CCC1CC2)C(O)(c1cccs1)c1cccs1 [Aclidinium Bromide] | 1.15 | 1.13 | 1.29 | 0.774 | 0.61 | 1.23
43 | CCC(COC(=O)c1cc(OC)c(OC)c(OC)c1)(c1ccccc1)N(C)C (stereo not drawn) [Trimebutine] | 0.93 | 0.4 | 0.604 | 0.704 | 1.26 | 0.747
44 | CN1[C@@H]2C[C@@H](OC(=O)[C@H](CO)c3ccccc3)C[C@H]1[C@@H]1O[C@@H]12 [Scopolamine HBr] | 1.07 | 0.645 | 0.406 | 0.816 | 0.391 | 1.01
45 | Cc1sc2c(c1C)C(c1ccc(Cl)cc1)=N[C@@H](CC(=O)Nc1ccc(O)cc1)c1nnc(C)n1-2 | 2.95 | 2.08 | 2.15 | 4.11 | 1.91 | 1.77
46 | N#Cc1ccc(N2CCC[C@@H]2[C@@H](O)C(F)(F)F)cc1C(F)(F)F [Ligandrol (LGD-4033. VK-5211)] | 1.52 | 1.1 | 0.95 | 1.1 | 0.87 | 1.15
47 | CC[C@@H](C(N)=O)N1CCCC1=O [Levetiracetam] | 1.07 | 1.76 | 0.591 | 1.12 | 0.604 | 1.81
48 | C[C@H]1CC(=O)C[C@@H]2CC[C@H]3[C@@H]4CC[C@H](O)[C@@]4(C)CC[C@@H]3[C@]21C [Mesterolone] | 1.38 | 1.27 | 1.33 | 1.08 | 0.446 | 0.883
